Out of some 100,000 compounds screened, about 620 (0.62%) were called active. The list comes from a sample in which actives are over-represented; it also holds similar structures and randomly drawn compounds. Unmarked numbers belong to inactive results. The calls were made as follows: active = z-score of 3 or more in at least 2 runs; inactive = the rest.

The nature of the assay: TAR RNA-Tat peptide displacers, HIV-1, primary screen, biochemical, FRET, FAM/TAMRA-labeled Tat (AID 1259389). As to conditions: HIV-1 TAR RNA, Tat peptide displacement FRET; stronger effect = higher value.
As for `Cc1nc2c3cccnc3nn2c(C)c1CCC(=O)NC1CCCCC1`, the z-score was 0.03.

With `COc1ccc(-c2nn3c(-c4ccccc4)nnc3s2)cc1OC`, the z-score was 21 (active).

`O=C(NCc1cccnc1)c1ccc(CN2CC(=O)N3CCCC3C2=O)cc1` (stereo unspecified): the z-score is 1.95.

Regarding `CN1C(C(=O)N2CCCc3ccccc32)=CC(c2ccc3c(c2)OCO3)=NS1(=O)=O`, the z-score is 2.14.

As for `CCOc1cccc2c1N[C@@H](c1ccc(C(=O)O)cc1)[C@H]1CC=C[C@@H]21`, the z-score was 21.4 (active).

Turning to `O=C(O)c1[nH]c2ccccc2c1-n1cccc1`, the z-score was 13.1 (active).

As to `O=c1c(NC2CCCC2)c(-c2ccc3c(c2)CCCC3)c1=O`, the z-score was -0.58.

For the compound `Cc1nc2nc(N3C(=O)CCC3=O)[nH]n2c(=O)c1C`, the z-score was 0.34.

As for `Cc1ccsc1CCNC(=O)CCS(=O)(=O)c1ccc2c(c1)CC(C)N2C(=O)C1CC1` (stereo unspecified), the z-score was -0.02.

Consider `CCOCc1nc(N2CCOCC2)sc1C(=O)NCc1ccco1`, for which the z-score is 1.59.

On to `O=C1CSc2ccc(S(=O)(=O)NCc3ccccc3)cc2N1`, for which the z-score was 0.46.

In the case of `COc1ccc(Cl)cc1N1CC(O)=C(c2nc3ccccc3n2C)C1=N`, the z-score was 0.34.

`Cc1nn(C)c(C)c1CNS(=O)(=O)c1ccc2c(c1)oc(=O)n2C`: the z-score was 0.45.

On to `Cc1ccc2occ(C3Nc4cc(C)c(C)cc4NC4=C3C(=O)CC(C)(C)C4)c(=O)c2c1` (stereo unspecified), for which the z-score was 0.26.

Take `Cc1ccc(C)c(N2CCN(c3ncnc4sc(C(=O)O)c(C)c34)CC2)c1`: the z-score was 4.41 (active).

For `Cc1cc2c3c([nH]c2cc1S(=O)(=O)Nc1ccccc1F)CC(C)(C)CC3=O`, the z-score is 0.08.

In the case of `COC(=O)c1ccc(N2CSC3=C(C#N)C(c4ccc(Cl)cc4)CC(=O)N3C2)cc1` (stereo unspecified), the z-score is -0.23.

Turning to `O=C(c1ccccc1)c1ccc2nc(NCCCO)c3nncn3c2c1`, the z-score is -1.78.

As for `CC(C)NC(=O)c1sc(=S)n2c1[nH]c(=O)c1ccc(C(=O)NCCN(C)C)cc12`, the z-score was 7.52 (active).

Consider `CCc1c(CN2CCN(Cc3ccccc3)CC2)csc1C`, for which the z-score was 1.69.

For `CCc1nc2nc(CSc3nnc(NC(=O)c4ccccc4)s3)cc(=O)n2[nH]1`, the z-score was 2.53.

Consider `Cc1nc2ccccc2n1CCNS(=O)(=O)c1ccc2c(c1)oc(=O)n2C`, for which the z-score is 3.26 (active).

As for `CCC1Sc2ccc(S(=O)(=O)CCC(=O)NCCc3sccc3C)cc2NC1=O` (stereo unspecified), the z-score is -0.87.

`Cc1ccc2cc(-c3noc(CC(C)C)n3)c(=O)[nH]c2c1`: the z-score is -1.58.

Turning to `CCOC(=O)c1sc(=S)n2c1[nH]c(=O)c1ccc(C(=O)OC)cc12`, the z-score was 3.58.

Take `O=C(Nc1nccs1)c1cc(-c2ccc(Cl)cc2)on1`: the z-score was 15.3.

Turning to `CN(C)c1ccc(NC(=O)CSc2nc(-c3ccco3)cc(C(F)(F)F)n2)cc1`, the z-score was 0.28.

As for `CC1CCCC(NC(=O)C2(C)Cn3c(cc4occc43)C(=O)N2Cc2ccc3c(c2)OCO3)C1C` (stereo unspecified), the z-score is 6.96 (active).

Consider `CCC(C)NC(=O)Cn1c(=O)n(CC2CCC(C(=O)N3CCCC3)CC2)c(=O)c2sccc21` (stereo unspecified), for which the z-score was 0.29.

Regarding `COc1ccccc1C1Nc2ccc(C(=O)O)cc2C2C3CCC(C3)C12` (stereo unspecified), the z-score was 8.02.

Regarding `C#CCSc1nc2c(c(=O)[nH]1)C(c1ccc(OCCCC)cc1)CC(=O)N2` (stereo unspecified), the z-score is -0.97.

Take `Cc1noc2ncnc(N3CCCC(C(=O)Nc4ccccn4)C3)c12` (stereo unspecified): the z-score is 0.85.

On to `COc1ccc(-n2c(=O)[nH]c(=O)c3sc(NC(=O)Nc4ccccc4)nc32)cc1`, for which the z-score is -0.15.

With `CC1CCCN(C(=O)Cn2c(=O)oc3cc(S(=O)(=O)N4CCCCC4C)ccc32)C1` (stereo unspecified), the z-score is 1.86.

Turning to `C[C@@H]1O[C@@H](OC[C@H]2O[C@@H](Oc3cc(O)c4c(c3)O[C@H](c3ccc(O)c(O)c3)CC4=O)[C@H](O)[C@@H](O)[C@@H]2O)[C@H](O)[C@H](O)[C@H]1O`, the z-score was 3.52 (active).

In the case of `CCC(CC)C(=O)Nc1ccc(OCc2cc(=O)n3cccc(C)c3n2)cc1`, the z-score was 2.07.

In the case of `Cc1cccc(-n2nc(C)c3c(C)cc(=O)oc32)c1`, the z-score is -1.35.

As for `O=C1c2ccccc2C(Nc2ccc(F)cc2F)N1c1ccccn1` (stereo unspecified), the z-score was 2.34.

`Cc1ccc(Nc2nc(NCc3ccco3)nc3c2cnn3C)c(C)c1`: the z-score was 3.66 (active).

As for `O=C(NC1CCCCC1)c1ccc(CNc2c(N3CCCC3)c(=O)c2=O)cc1`, the z-score is 2.73.

With `CCOC(=O)c1noc2nc(C)nc(Nc3ccccc3)c12`, the z-score is 0.17.

As for `O=C(NCc1ccc2c(c1)OCO2)C(=O)c1c[nH]c2ccccc12`, the z-score is -0.39.

For `O=C1COc2cc(S(=O)(=O)CCC(=O)N3CCCC3)c(Cl)cc2N1`, the z-score was 0.78.

`COC(=O)C(=O)c1c(-c2ccc(Br)cc2)[nH]c2ccccc12`: the z-score is 1.05.

For the compound `CCC(C)NC(=O)c1ccc2c(=O)n(C)c3n[nH]c(=O)n3c2c1` (stereo unspecified), the z-score was -1.23.

For the compound `Cc1n[nH]c(C)c1Nc1nc(-c2ccc(O)c(O)c2)cs1`, the z-score was 28.7 (active).

For `C=C(C)Cn1c(CN2CCOCC2)nc2ccccc21`, the z-score is 0.03.

In the case of `CN(C)CCCNc1oc(-c2ccc(S(=O)(=O)N3CCc4ccccc4C3)cc2)nc1C#N`, the z-score is 11.4 (active).

For `COc1ccc(N2C(=O)C3CCCN3C2c2cccc(OC)c2)cc1` (stereo unspecified), the z-score is -0.15.

As for `O=C(Cn1nc(-c2ccccc2)c2cnc3cc4c(cc3c21)OCCO4)NC1CCCC1`, the z-score was -0.04.

As to `CCOc1ccc(-c2nc3c(s2)CN(S(=O)(=O)c2cccc4nsnc24)CC3)cc1`, the z-score is 0.4.

With `Cc1ccc(C2Nc3cccc4cccc(c34)N2)cc1`, the z-score was 6.71 (active).

On to `CCN1CCN(c2ncnc3sc(C(=O)N4CCC(N5CCCCC5)CC4)c(C)c23)CC1`, for which the z-score was 1.72.

As to `Cc1[nH]c2ccccc2c1C(=O)C(=O)N(C)c1ccccc1`, the z-score is -0.5.

`Cc1ccc(S(=O)(=O)Nc2ccc3[nH]c(=O)oc3c2)cc1C`: the z-score is 0.9.

Consider `Cc1ccc(-c2ncnc3c(C#N)c4ccccn4c23)cc1`, for which the z-score was 2.39.

With `CCCNS(=O)(=O)c1ccc2c(c1)CC(C)N2C(=O)C1CC1` (stereo unspecified), the z-score is 0.52.

For the compound `O=C(OCc1cc(=O)n2nc(C3CCCCC3)sc2n1)c1ccccc1`, the z-score was 0.63.

Take `CCOc1ccc2nc(Nc3ncc4c(n3)CC(c3ccco3)CC4=O)nc(C)c2c1` (stereo unspecified): the z-score is 13.8 (active).

With `Oc1ccc(-c2csc(Nc3cccnc3)n2)cc1`, the z-score was -0.3.

With `CCNC(=O)C1=CC(c2cccs2)=NS(=O)(=O)N1C`, the z-score was 1.38.

On to `Cc1nc(-c2ccc(C)c(S(=O)(=O)Nc3ccc(Cl)cc3F)c2)cs1`, for which the z-score was 1.67.

Turning to `O=C(NCc1ccc2c(c1)OCO2)c1sc(=S)n2c1[nH]c(=O)c1ccccc12`, the z-score was 8.38 (active).

On to `O=C(CSc1nnc2scc(-c3ccccc3)n12)N1CCOCC1`, for which the z-score is 0.4.

As for `COc1cc(C2CC(=O)N3CN(c4ccccc4)CSC3=C2C#N)ccc1O` (stereo unspecified), the z-score was 31.5 (active).

With `C[C@@H]1O[C@@H](O[C@H]2[C@@H](Oc3cc(O)c4c(c3)O[C@H](c3ccc(O)cc3)CC4=O)O[C@H](CO)[C@@H](O)[C@@H]2O)[C@H](O)[C@H](O)[C@H]1O`, the z-score is 2.09.

With `COc1ccc(-c2cc(=O)c3c(O)cc(O[C@@H]4O[C@H](CO[C@@H]5O[C@@H](C)[C@H](O)[C@@H](O)[C@H]5O)[C@@H](O)[C@H](O)[C@H]4O)cc3o2)cc1O`, the z-score is 4.29.

For `Cc1ccc(-c2nc(CSCC(=O)NC3CC3)no2)cc1`, the z-score is 0.42.

In the case of `NC(=O)Cn1c(=O)n(CCCCC(=O)NCc2ccco2)c(=O)c2ccccc21`, the z-score was -0.85.

For `O=c1[nH]c(SCc2ccccc2)nnc1-c1ccccc1`, the z-score is -0.2.

With `COCCCN1C(=O)c2cc3sccc3n2CC1(C)C(=O)NC1CCCC(C)C1C` (stereo unspecified), the z-score was 2.51.

Turning to `O=c1c(N2CCN(C/C=C/c3ccccc3)CC2)csc2ccc(Cl)cc12`, the z-score was -2.75.

Turning to `Nc1ccc(-c2cc(=O)n3[nH]cnc3n2)cc1`, the z-score is 10.6 (active).

On to `COc1cccc(C2CC(=O)N3CN(c4ccc(Br)cc4)CSC3=C2C#N)c1` (stereo unspecified), for which the z-score is -2.72.

Consider `COc1cc(C2OC(c3ccc(Br)cc3)=NN2C(C)=O)ccc1OC(C)=O` (stereo unspecified), for which the z-score is 1.63.

Turning to `O=C(NC1CCCC1)c1ccc2c(=O)[nH]c3c(C(=O)NCC4CCCO4)sc(=S)n3c2c1` (stereo unspecified), the z-score was 9.34.

Take `Cc1cc2nc(COC(=O)c3ccccc3Cl)cc(=O)n2o1`: the z-score is 0.42.

In the case of `O=C(CSCc1cnn(-c2ccccc2)c1-n1cccc1)Nc1ccccc1F`, the z-score was 1.3.

On to `CCc1ccc(C2CC(=O)Nc3c2c(C)nn3-c2nc3ccccc3[nH]2)s1` (stereo unspecified), for which the z-score was 1.63.

`CC1CCC(NC(=O)C2(C)Cn3c(cc4occc43)C(=O)N2c2ccc(Cl)cc2)CC1` (stereo unspecified): the z-score was 5.26 (active).

On to `CCOc1ccc(/C=C/c2nc(C#N)c(N3CCNCC3)o2)cc1`, for which the z-score was 0.65.

Take `CSc1nnc(-c2nonc2NC(C)=O)n1C`: the z-score is 0.81.

As for `CCSc1nc2c(c(=O)[nH]1)C(c1ccc(OC)c(Br)c1)CC(=O)N2` (stereo unspecified), the z-score was 1.43.

Consider `Cc1c(C(=O)N2CCC(C)CC2)c(S(=O)(=O)N2CCN(C3CCCCC3)CC2)c(C)n1C`, for which the z-score was 1.14.

Turning to `CN1C(=O)C[C@H](C(=O)O)C1c1cccnc1` (stereo partly specified), the z-score is 1.8.

`COC(=O)c1ccc([C@@H]2Nc3ccc(F)cc3[C@@H]3C=CC[C@@H]32)cc1`: the z-score was 1.86.

Take `Cc1cc(NS(=O)(=O)c2ccc3[nH]c(=O)ccc3c2)ccc1Br`: the z-score was 3.75 (active).

Regarding `COc1cccc(OCc2cc(=O)n3nc(C)sc3n2)c1`, the z-score is -0.36.

In the case of `CCOC(=O)c1[nH]c(C)c(C(=O)NC2CCCC(C)C2C)c1C` (stereo unspecified), the z-score is 0.78.

In the case of `Cc1nc(S(=O)(=O)Nc2ccc(C(C)C)cc2)cn1C`, the z-score is 1.64.

For `CCN(CC)c1nc2c(S(=O)(=O)c3ccc(Cl)cc3)nnn2c2ccsc12`, the z-score is -1.01.

`Cc1ccc(-c2nnc3sc(-c4ccccn4)nn23)cc1`: the z-score was 1.2.

As for `COc1cc(Br)c(CCn2c(=O)[nH]c(=O)c3sc(N)nc32)cc1OC`, the z-score was 28.5 (active).

As for `O=C(C1CCN(S(=O)(=O)c2ccc3[nH]c(=O)ccc3c2)CC1)N1CCCC1`, the z-score was 0.85.

For `Cc1ccc(S(=O)(=O)Nc2cccc(-c3cn4ccccc4n3)c2)cc1C`, the z-score is 0.58.

Take `Cc1ccc2nc(Nc3ncc4c(n3)CC(C)(C)CC4=O)nc(C)c2c1`: the z-score is 1.31.
